# Results as given in the supplement of paper PMC6522484.
# ± gives the standard deviation of the averaged measurements.
# Columns and labels:
# DLD1 [1] = experiment: cell viability (CellTiter-Glo) relative to plate median (fraction of plate median); higher = more viable cells; conditions: 5 µM; treatment time 24 h; reporter: 7TFP
# Procedure, shortened: (§1)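 Colorectal cancer lines with stably integrated lentiviral TCF/Wnt firefly luciferase reporters received library compounds at a final 5 µM, 24 h after seeding into 384-well plates, for a 24 h exposure. Reported figures are plate-median-normalised firefly luciferase or CellTiterGlo luminescence per well. They average two independent replicates.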
# HCT116 = experiment: as above; conditions: 5 µM; treatment time 24 h; reporter: TCF4/Wnt
# Procedure, shortened: as §1
# SW480 [2] = experiment: as above; conditions: 5 µM; treatment time 24 h; reporter: 7TFP
# Procedure, shortened: as §1
# DLD1 [3] = experiment: TCF/Wnt firefly luciferase reporter signal relative to plate median (fraction of plate median); higher = higher Wnt reporter signal; conditions: 5 µM; treatment time 24 h; reporter: 7TFP
# Procedure, shortened: as §1
# SW480 [4] = experiment: as above; conditions: 5 µM; treatment time 24 h; reporter: 7TFP
# Procedure, shortened: as §1
Structure (SMILES),cell viability (DLD1 [1]),cell viability (HCT116),cell viability (SW480 [2]),TCF/Wnt firefly luciferase reporter signal (DLD1 [3]),TCF/Wnt firefly luciferase reporter signal (SW480 [4])
COc1cc(N)c(Cl)cc1C(=O)NC1CCN(Cc2ccccc2)CC1,0.971 ± 0.026,0.883 ± 0.041,0.975 ± 0.0071,0.8815 ± 0.0021,0.998 ± 0.017
CNCCC(Oc1ccc(C(F)(F)F)cc1)c1ccccc1 (stereo not given),0.9505 ± 0.00071,0.952 ± 0.12,0.948 ± 0.069,1.2 ± 0.26,0.993 ± 0.052
C=CC(C)(O)CCC=C(C)CCC=C(C)C (mixture of isomers),1.09,0.977 ± 0.075,0.94 ± 0.0028,0.8335 ± 0.00071,0.851 ± 0.15
CC(=O)N(O)CCCCCNC(=O)CC(O)(CC(=O)NCCCCCN(O)C(C)=O)C(=O)O [Arthrobactin],0.989 ± 0.03,1.06 ± 0.057,1.03 ± 0.049,0.976 ± 0.12,1.06 ± 0.028
CCN(CC)CCNC(=O)c1cc(Cl)c(N)cc1OC,1 ± 0.037,1.04 ± 0.066,0.993 ± 0.025,1.14 ± 0.05,1 ± 0.069
CC[C@@H]1C(=O)N(C)c2cnc(Nc3ccc(C(=O)N[C@H]4CC[C@H](N5CCN(CC6CC6)CC5)CC4)cc3OC)nc2N1C(C)C [Volasertib],1 ± 0.036,0.666 ± 0.095,1.21 ± 0.078,0.91 ± 0.17,1.06 ± 0.042
COC(=O)CC[C@@H](C)[C@H]1CC[C@H]2[C@@H]3CC[C@@H]4C[C@H](O)CC[C@]4(C)[C@H]3C[C@H](O)[C@]12C,0.964 ± 0.065,1.02 ± 0.097,0.944 ± 0.018,0.955 ± 0.079,0.875 ± 0.061
CC(C)=CCc1c(O)cc2oc(C)cc(=O)c2c1O,1 ± 0.036,0.981 ± 0.055,1 ± 0.024,0.869 ± 0.15,0.943 ± 0.095
C=C(NC(=O)C(=C)NC(=O)c1csc(C2=N[C@@H]3c4csc(n4)[C@H]4NC(=O)c5csc(n5)[C@H]([C@](C)(O)[C@@H](C)O)NC(=O)[C@H]5CSC(=N5)/C(=C/C)NC(=O)[C@H]([C@@H](C)O)NC(=O)c5csc(n5)[C@]3(CC2)NC(=O)[C@H](C)NC(=O)C(=C)NC(=O)[C@H](C)NC(=O)[C@H]([C@@H](C)CC)N[C@@H]2C=Cc3c([C@H](C)O)cc(nc3[C@H]2O)C(=O)O[C@@H]4C)n1)C(N)=O,0.927 ± 0.044,1.05,0.999 ± 0.044,0.966 ± 0.18,1.05 ± 0.071
COc1ccc2oc3ccccc3c(=O)c2c1,1.075 ± 0.0071,1.05 ± 0.078,1.09 ± 0.05,1.15 ± 0.13,1.1 ± 0.078
CC(C)=CCC[C@](C)(O)C1CC=C(C)CC1 (stereo not given in full),1.04 ± 0.063,0.973 ± 0.081,1.1 ± 0.085,1.03 ± 0.014,0.996 ± 0.076
Cc1cc(-n2c(=O)[nH]c(=O)n(C)c2=O)ccc1Oc1ccc(SC(F)(F)F)cc1,0.946 ± 0.052,1 ± 0.023,0.952 ± 0.016,0.926 ± 0.013,1.04 ± 0.06
OC1(c2ccc(Cl)c(C(F)(F)F)c2)CCN(CCCC(c2ccc(F)cc2)c2ccc(F)cc2)CC1,0.982 ± 0.14,1.08 ± 0.071,0.994 ± 0.023,1.1 ± 0.21,0.931 ± 0.092
O=c1cc(-c2ccc(O)cc2)oc2cc(O[C@@H]3O[C@H](CO)[C@@H](O)[C@H](O)[C@H]3O)cc(O)c12,0.924 ± 0.044,1.06 ± 0.093,1 ± 0.038,1.02 ± 0.059,1.07 ± 0.078
COc1ccc(/C=C/C(=O)O)cc1OC,1.02 ± 0.045,1.06 ± 0.16,0.951 ± 0.083,1.01 ± 0.021,0.984 ± 0.021
NC(=O)NCCC[C@H](N)C(=O)O,1 ± 0.12,1 ± 0.051,1.015 ± 0.0071,0.944 ± 0.043,0.864 ± 0.083
Cc1cc(O)cc(C)c1Cl,0.903 ± 0.012,0.8955 ± 0.0021,0.918 ± 0.13,0.881 ± 0.059,1.01
CCOC(=O)c1ccc(N)cc1,1 ± 0.05,0.903 ± 0.076,1.005 ± 0.0071,0.9395 ± 0.0092,0.897 ± 0.09
Cc1ncc([N+](=O)[O-])n1CCO,1.08 ± 0.064,1.06 ± 0.071,1.02 ± 0.014,1.06 ± 0.042,0.964 ± 0.11
CC(=O)O[C@H]1C[C@@]2(C)[C@@H](C[C@@H](O)[C@H]3[C@@]4(C)CC[C@@H](O)[C@@H](C)[C@@H]4CC[C@@]32C)/C1=C(\CCC=C(C)C)C(=O)O,1.04 ± 0.05,1 ± 0.054,1.04 ± 0.028,1.12 ± 0.05,1.06 ± 0.064
NCCCC[C@H](N[C@@H](CCc1ccccc1)C(=O)O)C(=O)N1CCC[C@H]1C(=O)O,1.03 ± 0.05,1.01 ± 0.07,1.003 ± 0.0099,0.9065 ± 0.00071,0.827 ± 0.069
COc1cc(C)c2c(=O)cc(-c3ccccc3)oc2c1,0.991 ± 0.027,0.884 ± 0.083,1 ± 0.041,1.18 ± 0.092,1.14 ± 0.014
C/C1=C\CC(C)(C)/C=C/CC2(C)OC2CC1 (stereo not given),1.04 ± 0.035,0.96 ± 0.099,1.03 ± 0.035,1.09 ± 0.12,0.8895 ± 0.00071
C[N+]1(CCCCC[N+]2(C)CCCC2)CCCC1,0.998 ± 0.018,1.01 ± 0.039,0.995 ± 0.064,0.888 ± 0.21,0.98 ± 0.071
Cc1ccc2c(Cl)cc(Cl)c(O)c2n1,1.01 ± 0.021,1.01 ± 0.15,1.07,1.06 ± 0.22,1.04 ± 0.067
OCCN1CCN(CCCN2c3ccccc3Sc3ccc(Cl)cc32)CC1,0.891 ± 0.027,0.917 ± 0.08,0.983 ± 0.025,1.03,0.976 ± 0.13
O=C(O)C1=C(CSc2nnnn2CS(=O)(=O)O)CS[C@@H]2[C@H](NC(=O)[C@H](O)c3ccccc3)C(=O)N12,0.951 ± 0.025,1.05 ± 0.071,0.973 ± 0.052,0.915 ± 0.023,0.968 ± 0.04
Nc1ncnc2c1ncn2[C@@H]1O[C@H](COP(=O)(O)O)[C@@H](O)[C@H]1O,0.958 ± 0.025,0.983 ± 0.081,1.03 ± 0.059,1.09,0.974 ± 0.12
